Assay outcomes from PubChem.
NPSR antagonist = neuropeptide S receptor (human) antagonism, cAMP; Potency, µM (doses to about 38.3 µM), usual class: inhibitors; Q6W5P4; hit rate 1% among 220,000; AID 1461; CHO-NPSR cells, cAMP TR-FRET, antagonist mode; further: nearly all actives have a fitted effect of over 50% in size
Tau fluor cs = counter-screen for tau fibril formation inhibitors; tau K18 P301L Alexa594 fluorescence, heparin fibrillization; Potency, µM (doses to about 57.7 µM); hit rate 0.93% among 280,000; AID 1463; further: nearly all actives have a fitted effect of over 55% in size
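Human tau K18 P301L (15 uM unlabeled, 0.24 uM Alexa 594-labeled) in 100 mM sodium acetate pH 7 with 20 uM heparin, 6 hr at 37 C. ThT 30 uM added, 1 hr ambient; Alexa 594 FP and total fluorescence read at 555/632 nm.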
HPGD inh = inhibitors of human 15-hydroxyprostaglandin dehydrogenase (HPGD); P15428; purified HPGD, NADH fluorescence kinetic, PGE2 substrate; Potency, µM, most hits filed as inhibitors; hit rate 4.3% among 150,000; AID 894; active means well fitted inhibition curve with a large enough effect, not every such curve was filed as active; inconclusive means small, poorly fitted or top-dose-only effect, or another doubt; inactive means no such curve, though single readings can be large or run the other way
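20 nM HPGD preincubated 15 min at room temperature with compound in 50 mM Tris-HCl pH 8, 0.01% Tween 20. Started with 1 mM NAD+ and 30 uM prostaglandin E2; NADH fluorescence (360/450 nm) read 5 times over 30-s intervals, last minus first.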
ALDH1A1 inh = blocks purified human ALDH1A1 activity. P00352. Purified ALDH1A1, NADH fluorescence, propionaldehyde substrate. Potency, µM (series often up to 75.3 µM), actives largely listed as inhibitors. hit rate 7.3% among 220,000. AID 1030; active means well fitted inhibition curve with a large enough effect, not every such curve was filed as active; inconclusive means small, poorly fitted or top-dose-only effect, or another doubt; inactive means no such curve, though single readings can be large or run the other way
Target sequence (P00352 whole entry, looked up): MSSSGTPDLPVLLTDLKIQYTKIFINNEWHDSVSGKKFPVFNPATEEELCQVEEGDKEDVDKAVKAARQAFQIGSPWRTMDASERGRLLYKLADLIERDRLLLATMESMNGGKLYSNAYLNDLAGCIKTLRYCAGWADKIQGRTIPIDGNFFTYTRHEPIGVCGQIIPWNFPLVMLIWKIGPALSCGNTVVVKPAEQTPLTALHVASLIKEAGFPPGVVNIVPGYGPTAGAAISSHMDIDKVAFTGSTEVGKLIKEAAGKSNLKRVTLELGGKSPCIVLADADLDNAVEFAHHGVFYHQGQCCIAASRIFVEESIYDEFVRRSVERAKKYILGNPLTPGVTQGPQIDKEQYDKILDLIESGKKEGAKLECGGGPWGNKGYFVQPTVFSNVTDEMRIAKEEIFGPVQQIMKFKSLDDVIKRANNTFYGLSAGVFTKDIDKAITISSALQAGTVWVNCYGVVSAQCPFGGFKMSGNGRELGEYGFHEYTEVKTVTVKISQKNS
Tau fibril ThT = inhibitors of human tau fibril formation, thioflavin T binding. Potency, µM (highest dose often 57.4 µM), hits mostly inhibitors. AID 1460. hit rate 2.1% among 270,000. P10636. recombinant tau K18 P301L (four-repeat tau fragment), heparin-induced fibrillization, ThT fluorescence; further: nearly all actives have a fitted effect of over 55% in size
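Heparin-induced fibrillization of the P301L-mutant K18 repeat-domain fragment of human tau was followed by ThT binding in quantitative high-throughput format.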
Tau FP inhib = inhibitors of human tau fibril formation. P10636. K18 P301L tau heparin fibrillization, Alexa594 FP, 6 h. Potency, µM (highest dose often 57.7 µM), most hits filed as inhibitors. hit rate 0.39% among 280,000. AID 1468; further: nearly all actives have a fitted effect of over 55% in size
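Compound effects on tau fibrillization are measured by Alexa 594 fluorescence polarization (ex 555, em 632 nm). K18 P301L tau is used at 15 uM with 0.24 uM labeled tracer, and 20 uM heparin induces aggregation over 6 hr at 37 C.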
Large screens that a line does not name were inactive; [ ] = another dose, or the depositor's remark. Compounds with a hit are over-represented: about 9.5% of the library has one in this group of screens. Unless noted, the call rests on the fitted dose curve; in most records, active means well fitted curve in the direction sought with a large enough effect; inconclusive means small, poorly fitted or top-dose-only effect, or another doubt; inactive means no such curve, though single readings can be large; an effect the other way counts as inactive or inconclusive.

CC1=C(C(=O)OCC(C)C)C(c2ccccc2Cl)NC(=O)N1C (centres undefined)	ALDH1A1 inh 20µM
C/C(CC(=O)NC(C)(C)C)=N\NC(=O)COc1ccc(C)cc1Br	ALDH1A1 inh 14µM (no result: HPGD inh)
C=CCNC(=O)c1ccc([N+](=O)[O-])c(Cl)c1	none (no result: HPGD inh)
O=S(=O)(Nc1ccc2nc(C(F)(F)F)[nH]c2c1)c1ccccc1	ALDH1A1 inh inconclusive
COCCNC(=O)CSc1nc(-c2cc(OC)c(OC)c(OC)c2)[nH]c1-c1ccc(Cl)cc1	Tau fluor cs 16µM[quencher], Tau fibril ThT inconclusive, Tau FP inhib inconclusive (no result: NPSR antagonist, HPGD inh, ALDH1A1 inh)
Cc1ccc(/C=C/C(=O)N2CCCC(C)C2)cc1 (centres undefined)	HPGD inh 1.6µM, ALDH1A1 inh inconclusive
Cc1ccc(Cn2c(SC3CCOC3=O)nc3ccccc3c2=O)cc1 (centres undefined)	ALDH1A1 inh inconclusive
CC(=O)N1c2ccc(S(=O)(=O)N3CCCCCC3)cc2CC1C(=O)NCc1cccc(C)c1 (centres undefined)	Tau FP inhib inconclusive (no result: NPSR antagonist, HPGD inh, ALDH1A1 inh)
CCOC(=O)c1ccc(NC(=O)CC2C(=O)N(c3ccc(F)cc3)C(=O)N2Cc2ccc(C)cc2)cc1 (centres undefined)	Tau fluor cs inconclusive, Tau FP inhib inconclusive (no result: NPSR antagonist, HPGD inh, ALDH1A1 inh)
Cc1cccc(NC(=O)COc2ccc(/C=C\c3[nH]c(=O)[nH]c(=O)c3[N+](=O)[O-])cc2)c1	Tau fibril ThT 10µM (no result: HPGD inh)
CC1(C)CC(=O)C2=C(C1)N(c1ccc(F)cc1)C(=O)NC2(C(F)(F)F)C(F)(F)F	ALDH1A1 inh 10µM
COC(=O)c1c(NC(=O)CN2CCOCC2)sc2c1CCC(C)C2 (centres undefined)	ALDH1A1 inh inconclusive, Tau fibril ThT inconclusive
COc1ccc(CNC(=O)COC(=O)/C=C/c2ccco2)cc1	ALDH1A1 inh 25µM (no result: HPGD inh)
COc1ccc(/C=C2\N=C(SC)NC2=O)cc1	HPGD inh 22.4µM, Tau fibril ThT inconclusive
Cc1nc2c(C(=O)NCCC(C)C)cnn2c(C)c1Cc1c(F)cccc1Cl	none (no result: NPSR antagonist, HPGD inh, ALDH1A1 inh)
Cc1nn(CC(=O)NCc2cccc3ccccc23)c(=O)c2ccccc12	HPGD inh inconclusive
CCC(C)[C@H](NC(=O)N1CCN(C)CC1)C(=O)OC (some centres undefined)	none
CCc1nnc(NC(=O)CCC(=O)N2CCN(C3c4ccccc4-c4ccccc43)CC2)s1	none
O=[N+]([O-])c1nn(-c2ccc3c(c2)OCCO3)n(O)c1=NCc1ccc(F)cc1	HPGD inh 20µM
CCc1cc2c(=O)n(Cc3ccccc3)c(SC3CCOC3=O)nc2s1 (centres undefined)	ALDH1A1 inh 2.8µM (no result: HPGD inh)
CC1NC(=O)NC1CCCCCC(=O)NCCc1ccccc1 (centres undefined)	HPGD inh 25.1µM, ALDH1A1 inh inconclusive
COc1ccc(CCNC2CC(=O)N(CCc3ccccc3)C2=O)cc1 (centres undefined)	ALDH1A1 inh inconclusive
CCOC(=O)C1=C(N)OC2=C(C(=O)CC(C)(C)C2)C1c1cc(CSc2nnnn2C)cs1 (centres undefined)	ALDH1A1 inh 1µM (no result: HPGD inh)
COc1ccc(CNC(=O)C/C(C)=N/NC(=O)C23CC4CC(CC(C4)C2)C3)cc1	ALDH1A1 inh 14µM (no result: HPGD inh)
O=C1OC(c2ccccc2)=NC12CC2c1ccc(Cl)cc1 (centres undefined)	NPSR antagonist inconclusive, HPGD inh 28.2µM, ALDH1A1 inh 28.2µM, Tau fibril ThT inconclusive
CC(=O)Oc1cccc(N2C(=O)C3C4C=CC(C4=C(C)C)C3C2=O)c1 (centres undefined)	ALDH1A1 inh 7.08µM
CCCc1cc(NCC2CCCO2)n2c(nc3ccccc32)c1C#N (centres undefined)	HPGD inh inconclusive, ALDH1A1 inh inconclusive
C[Si](C)(C/C=C/CC[C@H](O)C1=CCCCC1=O)c1ccccc1	none (no result: NPSR antagonist)
N#C/C(=C\N1CCOCC1)c1ccccc1	ALDH1A1 inh inconclusive
Cc1ccc(CN2CCCn3nc(C(=O)NCCc4cccc(C)c4)cc3C2=O)cc1	none (no result: NPSR antagonist, HPGD inh, ALDH1A1 inh)
CCn1c(C)cc(/C=C2/SC(=O)N(C(C)C(=O)OC)C2=O)c1C (centres undefined)	none (no result: HPGD inh, ALDH1A1 inh)
Cn1nnnc1SCC(=O)Nc1c(Cl)cccc1Cl	HPGD inh 22.4µM
COC(=O)/C=C/C(=O)N1CCN(c2cccc(Cl)c2)CC1	ALDH1A1 inh 10µM
CCN(CC)S(=O)(=O)c1ccc(/C=C/C(=O)Nc2ccc(N3CCOCC3)cc2)cc1	Tau fluor cs 31.6µM[quencher], Tau fibril ThT 15.8µM, Tau FP inhib inconclusive (no result: HPGD inh, ALDH1A1 inh)
